# Measured values published in PMC7862700, “An all-to-all approach to the identification of sequence-specific readers for epigenetic DNA modifications on cytosine”.
# Biological target: T1, ETS2 (Homo sapiens, UniProt P15036 1-469)
# T1 sequence: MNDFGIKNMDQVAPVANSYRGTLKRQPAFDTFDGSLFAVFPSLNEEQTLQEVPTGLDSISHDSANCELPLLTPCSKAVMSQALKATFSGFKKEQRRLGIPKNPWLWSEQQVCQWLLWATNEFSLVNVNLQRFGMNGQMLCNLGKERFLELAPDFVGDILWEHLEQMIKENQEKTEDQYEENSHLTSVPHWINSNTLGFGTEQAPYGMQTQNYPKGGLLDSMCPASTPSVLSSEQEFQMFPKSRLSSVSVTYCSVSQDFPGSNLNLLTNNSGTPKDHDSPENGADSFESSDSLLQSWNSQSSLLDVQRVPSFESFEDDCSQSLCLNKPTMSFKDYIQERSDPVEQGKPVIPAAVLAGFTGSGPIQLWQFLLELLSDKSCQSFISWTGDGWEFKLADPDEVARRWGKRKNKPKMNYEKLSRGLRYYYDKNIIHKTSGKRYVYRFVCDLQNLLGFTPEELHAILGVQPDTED
# Experiment: DAPPL (digital affinity profiling via proximity ligation, sequencing); 10 mM Tris-HCl pH 7.5, 50 mM NaCl, 1 mM DTT, 4% glycerol, room temperature, 30 min; GST-TFs on glutathione beads, 16-mer random dsDNA library, 0.1% formaldehyde crosslink after washing; high values mean tight binding
# Conditions: protein: recombinant; tags: N-terminal GST; dsDNA, one strand shown
# Method in brief: (§1)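 The binding signal reported is, for every hexamer, its read frequency for a factor over its read frequency for the tag-only sample. Reads came from pools of yeast-expressed, GST-fused human transcription factors on glutathione beads, barcoded with DNA and mixed with that sample, which were incubated with 200 nmole of a random double-stranded 16-mer DNA library in Tris/NaCl/DTT/glycerol buffer at room temperature for 30 min. After washing, the pools were crosslinked with 0.1% formaldehyde, proximity-ligated with BsaI/T4 ligase for 1 h at 37 °C, PCR-amplified and sequenced on an Illumina NextSeq500.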
row,Sequence,binding signal
1,TGTACC,"1.38 fold enrichment (6-mer frequency, TF over GST control)"
2,ATCCAA,"1.18 fold enrichment (6-mer frequency, TF over GST control)"
3,TGAATG,"1.25 fold enrichment (6-mer frequency, TF over GST control)"
4,GGTTTA,"1.02 fold enrichment (6-mer frequency, TF over GST control)"
5,GTTCGA,"1.12 fold enrichment (6-mer frequency, TF over GST control)"
6,AGGAAA,"1.48 fold enrichment (6-mer frequency, TF over GST control)"
7,CCGACA,"1.26 fold enrichment (6-mer frequency, TF over GST control)"
8,TGATCA,"1.06 fold enrichment (6-mer frequency, TF over GST control)"
9,AGTTAA,"1.06 fold enrichment (6-mer frequency, TF over GST control)"
10,CTGAAG,"1.22 fold enrichment (6-mer frequency, TF over GST control)"
11,AGGTTT,"1.01 fold enrichment (6-mer frequency, TF over GST control)"
12,TTATTA,"1.07 fold enrichment (6-mer frequency, TF over GST control)"
13,TACTGG,"1.08 fold enrichment (6-mer frequency, TF over GST control)"
14,TTTGAG,"1.08 fold enrichment (6-mer frequency, TF over GST control)"
15,GTTAAT,"1.08 fold enrichment (6-mer frequency, TF over GST control)"
16,TGTACG,"1.17 fold enrichment (6-mer frequency, TF over GST control)"
17,AACTTG,"1.18 fold enrichment (6-mer frequency, TF over GST control)"

row,Sequence,binding signal
1,CGATAT,"1.12 fold enrichment (6-mer frequency, TF over GST control)"
2,TAAGGT,"1.06 fold enrichment (6-mer frequency, TF over GST control)"
3,AAAAGT,"1.07 fold enrichment (6-mer frequency, TF over GST control)"
4,GTTAAG,"1.04 fold enrichment (6-mer frequency, TF over GST control)"
5,TAGAAT,"1.06 fold enrichment (6-mer frequency, TF over GST control)"
6,GCGTTC,"1.21 fold enrichment (6-mer frequency, TF over GST control)"
7,CTGCCA,"1.18 fold enrichment (6-mer frequency, TF over GST control)"
8,CCCCGA,"1.07 fold enrichment (6-mer frequency, TF over GST control)"
9,GCACTC,"1.23 fold enrichment (6-mer frequency, TF over GST control)"
10,AAACTG,"1.08 fold enrichment (6-mer frequency, TF over GST control)"
11,TAGTCC,"1.06 fold enrichment (6-mer frequency, TF over GST control)"
12,TGATAT,"1.12 fold enrichment (6-mer frequency, TF over GST control)"
13,TCGCAC,"1.04 fold enrichment (6-mer frequency, TF over GST control)"
14,GAAACT,"1.22 fold enrichment (6-mer frequency, TF over GST control)"
15,GGAATT,"1.21 fold enrichment (6-mer frequency, TF over GST control)"
16,AGTAAT,"1.15 fold enrichment (6-mer frequency, TF over GST control)"

# Biological target: T2, SPDEF (Homo sapiens, UniProt O95238 1-335)
# T2 sequence: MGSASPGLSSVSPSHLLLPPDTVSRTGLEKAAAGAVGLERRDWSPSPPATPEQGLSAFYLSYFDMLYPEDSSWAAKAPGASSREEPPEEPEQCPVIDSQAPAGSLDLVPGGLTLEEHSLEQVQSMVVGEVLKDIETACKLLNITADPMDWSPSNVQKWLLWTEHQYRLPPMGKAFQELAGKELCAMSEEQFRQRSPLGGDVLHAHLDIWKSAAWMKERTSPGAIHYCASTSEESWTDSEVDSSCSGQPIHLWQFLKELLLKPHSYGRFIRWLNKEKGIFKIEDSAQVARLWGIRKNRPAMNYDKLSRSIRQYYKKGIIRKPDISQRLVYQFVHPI
# Experiment: as above
# Conditions: protein: recombinant; tags: N-terminal GST; dsDNA, one strand shown
# Method in brief: as §1
row,Sequence,binding signal
1,TGTACC,"1.47 fold enrichment (6-mer frequency, TF over GST control)"
2,ATCCAA,"1.22 fold enrichment (6-mer frequency, TF over GST control)"
3,TGAATG,"1.28 fold enrichment (6-mer frequency, TF over GST control)"
4,GGTTTA,"1.1 fold enrichment (6-mer frequency, TF over GST control)"
5,GTTCGA,"1.01 fold enrichment (6-mer frequency, TF over GST control)"
6,AGGAAA,"1.31 fold enrichment (6-mer frequency, TF over GST control)"
7,CCGACA,"1.27 fold enrichment (6-mer frequency, TF over GST control)"
8,TGATCA,"1.05 fold enrichment (6-mer frequency, TF over GST control)"
9,AGTTAA,"1.01 fold enrichment (6-mer frequency, TF over GST control)"
10,CTGAAG,"1.15 fold enrichment (6-mer frequency, TF over GST control)"
11,AGGTTT,"1.02 fold enrichment (6-mer frequency, TF over GST control)"
12,TTATTA,"1.12 fold enrichment (6-mer frequency, TF over GST control)"
13,TAGTAA,"1.02 fold enrichment (6-mer frequency, TF over GST control)"
14,TACTGG,"1.05 fold enrichment (6-mer frequency, TF over GST control)"
15,TTTGAG,"1.04 fold enrichment (6-mer frequency, TF over GST control)"
16,GTTAAT,"1.09 fold enrichment (6-mer frequency, TF over GST control)"
17,TGTACG,"1.29 fold enrichment (6-mer frequency, TF over GST control)"
18,AACTTG,"1.14 fold enrichment (6-mer frequency, TF over GST control)"
19,TCCCAG,"1.07 fold enrichment (6-mer frequency, TF over GST control)"
20,CGATAT,"1.06 fold enrichment (6-mer frequency, TF over GST control)"
